Source: PubChem (National Center for Advancing Translational Sciences (NCATS))
Sampled rows, rich in hits. Any-hit rate of the full collection: about 18%.
DT40 TDP1 CPT – growth inhibition of DT40 Tdp1-/-;hTDP1 cells with camptothecin (screen for TDP1 inhibitors) | Potency, µM (highest dose often 46.2 µM), for the others: at the top dose activity change, negative = growth inhibition, actives largely listed as inhibitors | chicken DT40 Tdp1-/-;hTDP1 cells + 20 nM CPT, ATP luminescence, 48 h | 420,000 tested, 12% active; also: potency is read from the fitted curve at half-maximal effect; nearly all actives have a fitted effect of over 55% in size
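Chicken DT40 Tdp1-/- cells stably complemented with human TDP1 were seeded at 400 cells/well in medium containing 20 nM camptothecin, exposed to pin-transferred compounds, and grown at 37 °C for at least 48 hr. Viability was read as ATP luminescence.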
RORg inh – blocks mouse ROR gamma transcriptional activity. P51450. Drosophila S2 Gal4-RORgamma UAS-luciferase reporter, 20 h. Potency, µM (highest dose often 53.6 µM), without a hit: top-dose activity change, negative = inhibition, actives largely listed as inhibitors. 310,000 tested, 5.4% active. AID 2551; also: potency is read from the fitted curve at half-maximal effect; nearly all actives have a fitted effect of over 60% in size
Target sequence (P51450 whole entry, looked up, the tested form may be a part): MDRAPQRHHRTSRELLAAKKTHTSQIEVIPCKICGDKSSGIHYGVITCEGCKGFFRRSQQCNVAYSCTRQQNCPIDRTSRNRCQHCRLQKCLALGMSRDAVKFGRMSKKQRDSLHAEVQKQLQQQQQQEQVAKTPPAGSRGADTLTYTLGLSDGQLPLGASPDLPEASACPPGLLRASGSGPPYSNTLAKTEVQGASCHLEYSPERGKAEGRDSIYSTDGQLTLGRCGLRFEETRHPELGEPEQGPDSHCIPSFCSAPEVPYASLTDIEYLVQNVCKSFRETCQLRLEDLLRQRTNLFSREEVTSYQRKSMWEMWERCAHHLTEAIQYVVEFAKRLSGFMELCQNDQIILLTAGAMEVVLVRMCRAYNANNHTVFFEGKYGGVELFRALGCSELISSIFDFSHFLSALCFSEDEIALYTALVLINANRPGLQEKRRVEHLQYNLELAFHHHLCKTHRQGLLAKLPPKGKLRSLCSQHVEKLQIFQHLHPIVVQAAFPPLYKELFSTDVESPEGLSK
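Read-out: Photinus luciferase luminescence; inhibitors lower reporter signal. Insect Schneider cells with Gal4-ROR gamma fusion under metallothionein promoter, UAS reporter; 700 uM final copper sulfate induction, 20 hr, ambient temperature.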
LDHA block – inhibitors of human lactate dehydrogenase A | purified LDHA, NADH/diaphorase-resazurin fluorescence; stronger effect = lower value | activity change, % (values are at about 110 or 230 µM) | 480,000 tested, 0.15% active; in the data active = activity change below about -30%; inconclusive = mostly about -25% to -30%;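 also: plate controls were DMSO wells for no effect and wells without enzyme for full effect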
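Human LDH5 at 2 nM final in Tris HCl pH 7.4 with 0.06 mM NADH and 0.2 mM pyruvate, reacted 5 minutes at room temperature. Remaining NADH coupled via diaphorase/resazurin; resorufin fluorescence read at 0 and 20 minutes, normalized to enzyme-free and DMSO wells.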
VP16 counter – inhibits Gal4-VP16 luciferase reporter, ROR gamma counter-screen; Drosophila S2 Gal4-VP16 UAS-luciferase, luminescence, 20 h; Potency, µM (doses to about 53.6 µM), without a hit: at the highest dose activity, negative = inhibition, actives largely listed as inhibitors; 310,000 tested, 3.5% active;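 also: Gal4-VP16 expression switched on by copper sulfate through the metallothionein promoter; potency is read from the fitted curve at half-maximal effect; nearly all actives have a fitted effect of over 50% in size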
IL1B secr inh – blocks inflammasome-driven IL-1 beta release; THP-1 LPS/ATP IL-1B secretion, AlphaLISA, 16 h; stronger effect = lower value; activity change, % at 57.5 µM; 360,000 tested, 4.7% active; in the data active = activity change below about -50%; inconclusive = mostly about -30% to -49%
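Secreted IL-1B measured by AlphaLISA bead assay after 16 h compound exposure of THP-1 cells; compounds (final up to 57.5 uM) added 1 h before LPS (250 ng/mL) and ATP (1.25 mM) stimulation; lower signal means less secretion.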
TDP1 cell noCPT – qHTS for Inhibitors of human tyrosyl-DNA phosphodiesterase 1 (TDP1): qHTS in cells in absence of CPT. Potency, µM (highest dose often 46.2 µM), inactives show at the highest dose activity change, negative = growth inhibition, actives largely listed as inhibitors. AID 686978, 2013. 420,000 tested, 15% active. DT40 Tdp1-/- hTDP1 cells, no CPT, ATP luminescence, 48 h; also: potency is read from the fitted curve at half-maximal effect; nearly all actives have a fitted effect of over 55% in size
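Readout: luminescence from CellTiter-Glo after 30 min in the dark at RT. Cells: DT40 Tdp1-/- with stable hTDP1, 400/well. Exposure: compounds alone, ≥48 hr, 37 °C.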
Starred values were filed as active, the others as inactive; ! = a repeat was not active. Unless noted, calls follow the shape of the dose curve; as a rule, active = well fitted curve in the direction sought with a large enough effect; inconclusive = small, poorly fitted or top-dose-only effect, or another doubt; inactive = no such curve, though single readings can be large; an effect the other way counts as inactive or inconclusive. Unless noted, % is scaled to controls: 0 for no effect and ±100 for the full control effect.

Screening OC(COc1ccc(Oc2ccccc2)cc1)CN1CCN(c2ncccn2)CC1 (stereo unspecified) returned LDHA block -0.2.
For O=C(c1ccccc1Cc1ccccc1)N1CCN(S(=O)(=O)c2ccccc2)CC1 the results were DT40 TDP1 CPT -28.0%, RORg inh 16.4%, LDHA block -4.6, VP16 counter 8.3%, IL1B secr inh -25.1 and TDP1 cell noCPT -28.3%.
Screening Cc1ccc(NC2Nc3cc(C)nn3S2)c(C)c1 (stereo unspecified) returned DT40 TDP1 CPT -0.7%, RORg inh 3.55µM*, LDHA block -2.8, VP16 counter inconclusive, IL1B secr inh 43.0 and TDP1 cell noCPT -9.7%.
Screening CC(C)c1ccc(NC(=O)c2cc(S(=O)(=O)NCCC3=CCCCC3)ccc2F)cc1 returned DT40 TDP1 CPT 18.4µM*, LDHA block 0.3 and TDP1 cell noCPT 18.4µM*.
`Cc1ccc(-c2cnc3c(Cl)c(C)nn3c2)cc1` gave DT40 TDP1 CPT 20.6µM*, RORg inh 3.6%, LDHA block -9.6, VP16 counter inconclusive, IL1B secr inh 32.4 and TDP1 cell noCPT 10.3µM*.
`Cc1c(-c2nc(N)nc(Nc3ccccc3)n2)oc2ccccc12` gave DT40 TDP1 CPT inconclusive, RORg inh 4.7%, LDHA block -4.7, VP16 counter -29.3%, IL1B secr inh inconclusive and TDP1 cell noCPT 16.4µM*.
For CCCCc1nnc(NC(=O)c2oc3ccc(OC)cc3c2C)s1 the results were DT40 TDP1 CPT inconclusive, LDHA block -3.9, IL1B secr inh -29.0 and TDP1 cell noCPT inconclusive.
For CN(C)S(=O)(=O)c1ccc2nc(NC(=O)c3ccc(C#N)cc3)sc2c1 the results were LDHA block -14.9.
Screening Cc1ccc(C(=O)NC(=S)Nc2ccc(NC(=O)c3cccc(Cl)c3)cc2)cc1 returned DT40 TDP1 CPT -27.6%, RORg inh inconclusive, LDHA block -3.1, VP16 counter 10µM*, IL1B secr inh 0.0 and TDP1 cell noCPT inconclusive.
O=C(CSCC(=O)Nc1ccccc1)N/N=C/c1c(O)ccc2ccccc12 was read as DT40 TDP1 CPT 4.47µM*, RORg inh 1µM*, LDHA block 4.3, VP16 counter 3.55µM*, IL1B secr inh 107.9 and TDP1 cell noCPT 4.47µM*.
Screening COC(=O)C1[C@H]2C(=O)N(Cc3cccs3)C[C@]23C=C[C@H]1O3 (stereo partly specified) returned DT40 TDP1 CPT 11.4%, RORg inh -13.1%, LDHA block -2.9, VP16 counter -6.8%, IL1B secr inh -7.7 and TDP1 cell noCPT -9.4%.
Screening COc1cc(/C=C2\SC(=Nc3ccc(O)cc3)NC2=O)cc(OC)c1O returned DT40 TDP1 CPT 20.6µM*, RORg inh 2.5%, LDHA block -8.8, VP16 counter -0.4%, IL1B secr inh 90.8 and TDP1 cell noCPT 5.17µM*.
Screening COc1ccc2c(c1)c1c(c(=O)n(-c3ccccc3C)c(=O)n1C)n2C returned DT40 TDP1 CPT -28.8%, LDHA block -2.8 and TDP1 cell noCPT -18.3%.
`O=C1Cc2cc(S(=O)(=O)N3CCN(C(=O)Nc4ccccc4F)CC3)ccc2N1` gave LDHA block 0.9.
For CN1CCN(CC(=O)N/N=C\c2c[nH]c3ccccc23)CC1 the results were RORg inh inconclusive and VP16 counter 22.4µM*.
`C[C@H](CO)N1C[C@H](C)[C@@H](CN(C)S(=O)(=O)c2ccccc2)Oc2ccc(NC(=O)NC3CCCCC3)cc2C1=O` gave DT40 TDP1 CPT inconclusive, LDHA block 5.4, IL1B secr inh -0.9 and TDP1 cell noCPT 20.6µM*.
Cc1csc2nc(CSc3ccc(Cl)cc3)cn12 was read as DT40 TDP1 CPT inconclusive, RORg inh 1.5%, LDHA block 0.6, VP16 counter -22.2%, IL1B secr inh -90.9* and TDP1 cell noCPT 23.1µM*.
`CCCCCn1c(=O)[nH]c2cc(C(=O)Nc3cc(OC)cc(OC)c3)ccc2c1=O` gave DT40 TDP1 CPT 13µM*, LDHA block -5.0 and TDP1 cell noCPT 23.1µM*.
Screening COc1ccc(-c2ccc3c(N)c(C(=O)Nc4cccc(C)c4)sc3n2)cc1 returned DT40 TDP1 CPT 16.4µM*, LDHA block -8.6 and TDP1 cell noCPT inconclusive.
For CCOc1ccc(-n2c(-c3ccccc3)c[n+]3c2CCC3)cc1 the results were DT40 TDP1 CPT 1.03µM*, RORg inh inconclusive, LDHA block -4.8, VP16 counter 8.91µM*, IL1B secr inh -68.3* and TDP1 cell noCPT 1.03µM*.
For CCc1ccc(OCC2c3cc(OC)c(OC)cc3CCN2C(=O)Cc2ccc(OC)c(OC)c2)cc1 (stereo unspecified) the results were DT40 TDP1 CPT inconclusive, LDHA block 3.0 and TDP1 cell noCPT inconclusive.
Cc1ccc(Cl)cc1N1CCN(CCCNC(=O)c2nnc(Cc3cccc(Cl)c3)o2)CC1 was read as DT40 TDP1 CPT 20.6µM*, LDHA block -1.1 and TDP1 cell noCPT 10.3µM*.
CCCCCCn1c(CN2CCCCC2CC)nc2c1c(=O)n(C)c(=O)n2C (stereo unspecified) was read as DT40 TDP1 CPT 23.1µM*, RORg inh 3.1%, LDHA block -8.7, VP16 counter 3.1%, IL1B secr inh 23.4 and TDP1 cell noCPT 13µM*.
Screening Cc1cc(NC(=O)C(C)Sc2nnc3c(Cl)cc(Cl)cn23)on1 (stereo unspecified) returned LDHA block -4.5.
For CN(C)c1cc[n+](CC(=O)Nc2c(Cl)cc(Cl)cc2Cl)cc1 the results were DT40 TDP1 CPT 7.31µM*, RORg inh inconclusive, LDHA block -2.3, VP16 counter inconclusive, IL1B secr inh -26.1 and TDP1 cell noCPT 6.51µM*.
N#Cc1nc(-c2ccc([N+](=O)[O-])cc2)oc1NCCc1ccccc1 was read as LDHA block 0.9.
`CCOc1ccc(C(C)=O)cc1CN(C)CC(=O)Nc1ccccc1Cl` gave LDHA block 4.6.
For CCOC(=O)CS(=O)(=O)c1nc(-c2ccc(F)cc2)cc(C(F)(F)F)n1 the results were DT40 TDP1 CPT 0.517µM*, RORg inh 5.62µM*, LDHA block -4.1, VP16 counter 5.01µM*, IL1B secr inh -119.2* and TDP1 cell noCPT 0.82µM*.
`COc1cc(C2C(C#N)=C(N)Oc3n[nH]c(-c4ccccc4)c32)cc(OC)c1OC` (stereo unspecified) gave LDHA block -3.0.
`O=[N+]([O-])c1ccc(N/N=C/c2cn(Cc3ccc(F)cc3)c3ccccc23)nc1` gave DT40 TDP1 CPT inconclusive, RORg inh inconclusive, LDHA block -3.0, VP16 counter 6.31µM*, IL1B secr inh 45.8 and TDP1 cell noCPT inconclusive.
